Experiment [1] deals with Lysosomal acid glucosylceramidase (Homo sapiens) (UniProt P04062). Briefly: Glucocerebrosidase-p2 (AID 348; in the data active = potency below about 10 µM; also: potency is read from the fitted curve at half-maximal effect). To be noted: purified GBA, blue fluorogenic substrate, 40 min. In outline:
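Compounds titrated from 0.6 nM upwards against 0.2 nM enzyme in pH 5.9 citric acid/KH2PO4, taurocholate, tween-20; blue fluorogenic substrate 80 uM, 40 min room temperature, stopped and read Ex 365/Em 440 for AC50.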

Experiment [2] is described as follows: AP1 Signaling Pathway (AID 357; active = well fitted curve in either direction with a large enough effect, not every such curve was filed as active;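 also: ME-180 reporter cells stimulated with EGF at its EC50 level; % is scaled to controls: 0 for no effect and ±100 for the full control effect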). To be noted: ME-180 AP-1-bla reporter, EGF-induced, beta-lactamase ratio, 5 h; at 7.69 µM (top of the series) unless noted. In outline:
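A ratiometric CCF4 readout (405 nm excitation; 460 and 530 nm emission) quantified AP-1-driven beta-lactamase in ME-180 cells after 5 h with compound and EC50 EGF; AC50 values were derived for activators and inhibitors.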

In experiment [3] the target is Cytochrome P450 1A2 (Homo sapiens) (UniProt P05177). Briefly: p450-cyp1a2 (AID 410; calls by dose curve; also: potency is read from the fitted curve at half-maximal effect). The conditions noted are these: recombinant CYP1A2, luciferin-ME demethylation, luminescence; series mostly up to 57 µM. In outline:
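Inhibition was calculated relative to 57 uM furafylline (full inhibition). The reaction used human CYP1A2 at 20nM with Luciferin-ME at its Km, 100uM, driven by an NADPH-regenerating system for 60 min at room temperature.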

Experiment [4] can be described thus: NFAT Signaling Pathway (AID 444; active = well fitted curve in either direction with a large enough effect, not every such curve was filed as active;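 also: carbachol stimulus at about its EC50 of 1 µM final; % is scaled to controls: 0 for no effect and ±100 for the full control effect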). To be noted: Jurkat NFAT-bla M1, carbachol, beta-lactamase ratio, 5 h; at 7.69 µM (top of the series) unless noted. Put shortly: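 Jurkat cells carrying an NFAT-driven β-lactamase reporter and co-transfected muscarinic M1 receptor were treated with compound plus carbachol (1 uM final, an EC50 level) for 5 h at 37 °C. CCF4 loading followed for 1 h at RT; 460/530 nm ratio gave %activity.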

Experiment [5] concerns the target Glucocorticoid receptor (Homo sapiens) (UniProt P04150). The experiment can be described thus: GR-GFP Redistribution (AID 450;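 active = compounds whose dose series gives a full or clear partial fitted curve of increased nuclear translocation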; also: potency is read from the fitted curve at half-maximal effect). To be noted: U2OS GR-GFP nuclear translocation, laser cytometry, 2 h.
The target is the same in experiment [6]. Briefly: GR-EFC Redistribution (AID 451; calls by dose curve; also: potency is read from the fitted curve at half-maximal effect). The conditions noted are these: CHO-K1 GR-EFC translocation, beta-gal luminescence, 2 h. In outline: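 CHO-K1 cells stably expressing nuclear-localized β-gal enzyme acceptor and GR fused C-terminally to the enzyme donor fragment; ligand-driven nuclear translocation restores β-gal by complementation. Compounds titrated up to 46 uM final, 2 h at 37 °C; luminescence read.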

Experiment [7] concerns the target 3',5'-cyclic-AMP phosphodiesterase 4B (Homo sapiens) (UniProt Q07343). Briefly: qHTS Assay for Inhibitors of PDE-IV (AID 607; active = well fitted activation curve with a large enough effect in the main read-out, with a control signal flat, not every such curve was filed as active; also: % of control where 0% means no effect). The conditions noted are these: HEK293 ACTOne CNG channel cells, membrane potential fluorescence; series mostly up to 22.9 µM. In outline: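 HEK293 ACTOne cells with CNG channel (1000/well), endogenous PDE4; membrane potential dye, compounds up to 22.9 uM final. Fluorescence Ex 535/Em 590; RO 20-1724 (100 uM final) as reference.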
A general note: qHTS replaces the single test concentration by a dilution series.

In experiment [8] the target is Dual specificity protein kinase CLK4 (Homo sapiens) (UniProt Q9HAZ1). The experiment can be described thus: qHTS Assay for Inhibitors of CDC-like Kinase 4 (Kinase-Glo Assay) (AID 1770). Also: % is scaled to controls: 0 for no effect and ±100 for the full control effect; nearly all actives have a fitted effect of over 65% in size. The conditions noted are these: recombinant Clk4, Kinase-Glo ATP depletion luminescence; series mostly up to 66.7 µM. In outline:
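25 nM Clk4 with 100 uM RS repeat peptide and 1 uM ATP (final) in Tris pH7.5, 10 mM MgCl2, 4.5 h at room temperature. Remaining ATP measured by Kinase-Glo luciferase luminescence.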

The target is the same in experiment [9]. The experiment can be described thus: qHTS Assay for Inhibitors of CDC-like Kinase 4 (ADP-Glo Assay) (AID 1771). Also: % is scaled to controls: 0 for no effect and ±100 for the full control effect; nearly all actives have a fitted effect of over 70% in size. The conditions noted are these: recombinant CLK4, ADP-Glo luminescence; series mostly up to 80 µM. Put shortly:
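Kinase reaction: Clk4 at 25 nM, RS repeat peptide substrate at 100 uM, ATP at 1 uM, 1 hr, room temperature. Product ADP detected as luciferase signal via ADP-Glo.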

The target is the same in experiment [10]. The experiment can be described thus: qHTS Assay for Inhibitors of CDC-like Kinase 4 (ADP-FP Assay) (AID 1795).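 Also: recombinant human CLK4 phosphorylating RS repeat peptide at 1 µM ATP; % is scaled to controls: 0 for no effect and ±100 for the full control effect; nearly all actives have a fitted effect of over 60% in size.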 The conditions noted are these: Transcreener ADP fluorescence polarization; series mostly up to 50 µM. Put shortly:
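Recombinant Clk4 (6.25 nM) phosphorylated 100 uM RS repeat peptide with 1 uM ATP in 25 mM Tris pH 7.5, 10 mM MgCl2, 0.5 mM EGTA, 2.5 mM DTT, 0.01% Triton X-100 for 1 h. ADP was detected by Transcreener ADP2 competitive fluorescence polarization after 30 min at room temperature.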

Experiment [11] addresses Ubiquitin carboxyl-terminal hydrolase 1 (Homo sapiens) (UniProt O94782). The experiment can be described thus: Inhibitors of USP1/UAF1: Pilot qHTS (AID 504865).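 Also: rhodamine fluorescence freed from ubiquitin-rhodamine substrate followed over time; top concentration of the series differs between compounds; % is scaled to controls: 0 for no effect and ±100 for the full control effect; nearly all actives have a fitted effect of over 35% in size.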 To be noted: purified USP1/UAF1, Ub-rhodamine cleavage fluorescence; series mostly up to 54.9 µM. In outline: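 USP1/UAF1 complex at 1 nM preincubated 15 min at room temperature with compound, then Ub-Rho substrate added at 150 nM final. Fluorescence (480/540 nm) read kinetically in 50 mM HEPES pH 7.8, 0.5 mM EDTA, 1 mM TCEP, 0.1 mg/ml BSA, 0.01% Tween-20.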

Experiment [12] in a line: Primary qHTS for small molecule stabilizers of the endoplasmic reticulum resident proteome: Secreted ER Calcium Modulated Protein (SERCaMP) assay (AID 1508630). Also: % is scaled to controls: 0 for no effect and ±100 for the full control effect. The conditions noted are these: SH-SY5Y GLuc-SERCaMP (Gaussia luciferase released on ER calcium loss) secretion, thapsigargin, luminescence; series mostly up to 38.4 µM. In outline:
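GLuc-SERCaMP-expressing SH-SY5Y cells, pretreated 16 h with compound, are challenged with thapsigargin to empty ER calcium stores; after 4 h, coelenterazine is added directly to the medium and luminescence is imaged.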

The target of experiment [13] is Mitogen-activated protein kinase 10 (Mus musculus) (UniProt Q61831). The experiment can be described thus: JNK3 AlphaScreen Assay (AID 530; active = well fitted curve in either direction with a large enough effect, not every such curve was filed as active;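 also: kinase came from lysate of stimulated human HepG2 cells; signal reports phosphorylation of biotinylated GST-cJun 1-79 at Ser73 with 10 µM ATP; % is scaled to controls: 0 for no effect and ±100 for the full control effect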). To be noted: JNK3 lysate, c-Jun phosphorylation; series mostly up to 57.1 µM. Put shortly:
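JNK3 came from HepG2 lysates pre-activated with IL-1beta and TNF-alpha and phosphorylated biotinylated GST-cJun (1-79) at 10 uM ATP, pH 7.6, room temperature. Compounds were titrated. AlphaScreen signal used anti-phospho-cJun (Ser73) antibody.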
(In general: Bead proximity is the source of the signal in Alpha formats.)

Experiment [14] has as its target Cytochrome P450 2D6 (Homo sapiens) (UniProt P10635). Briefly: qHTS Assay for Inhibitors and Substrates of Cytochrome P450 2D6 (AID 891). Also: potency is read from the fitted curve at half-maximal effect; nearly all actives have a fitted effect of over 60% in size. To be noted: recombinant CYP2D6, luciferin-ME EGE luminescence; series mostly up to 57.1 µM. Put shortly:
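Human CYP2D6 (5 nM) with 30 uM Luciferin-ME EGE (at Km) in 100 mM KPO4, compound preincubated 10 min, then NADPH regeneration system for 60 min at room temperature. Luciferin read by luminescence; normalized to 1.43 uM quinidine.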

A short description of experiment [15]: Stat Signaling Pathway (AID 446; active = well fitted curve in either direction with a large enough effect, not every such curve was filed as active). The conditions noted are these: ME-180 (cervical carcinoma) SIE beta-lactamase reporter, IL-6 stimulated, 5 h; at 7.69 µM (top of the series) unless noted. Put shortly:
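ME-180 cells carrying a SIE-driven beta-lactamase reporter are stimulated with 40 pM IL-6 for 5 h at 37C in the presence of compound. The 460/530 nm FRET substrate ratio is read after 2.5 h at RT. Data are normalised to 300 pM IL-6 and to 125 nM JAK inhibitor controls.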

Experiment [16] has as its target Cytochrome P450 3A4 (Homo sapiens) (UniProt P08684). Briefly: qHTS Assay for Inhibitors and Substrates of Cytochrome P450 3A4 (AID 884). Also: % is scaled to controls: 0 for no effect and ±100 for the full control effect; nearly all actives have a fitted effect of over 50% in size. To be noted: recombinant CYP3A4, Luciferin-PPXE luminescence; series mostly up to 57.1 µM. Put shortly:
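20 nM human CYP3A4 with 25 uM Luciferin-PPXE (at KM) in 200 mM KPO4, preincubated 10 min with compound; NADPH regeneration started a 60 min RT reaction. Luciferin detected by luminescence, normalized to 57 uM ketoconazole as full inhibition.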

For experiment [17] the target is unchanged. Briefly: qHTS Assay for Activators of Cytochrome P450 3A4 (AID 885). Also: nearly all actives have a fitted effect of over 65% in size. Also: potency is read from the fitted curve at half-maximal effect. The conditions noted are these: recombinant CYP3A4, Luciferin-PPXE luminescence, 60 min; series mostly up to 57.1 µM. In outline: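 Human CYP3A4 (20 nM) with Luciferin-PPXE at 25 uM (its KM) in 200 mM KPO4; 10 min compound preincubation, then NADPH regeneration and 60 min reaction at RT. Luciferin read by luminescence; normalized to 57 uM ketoconazole full inhibition.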

Values without a mark were called inactive. Records with an inconclusive call do not appear. The source made the active and inactive calls. Unless noted, calls follow the shape of the dose curve; as a rule, active = well fitted curve in the direction sought with a large enough effect; inconclusive = small, poorly fitted or top-dose-only effect, or another doubt; inactive = no such curve, though single readings can be large; an effect the other way counts as inactive or inconclusive.

3',5'-cyclic-AMP phosphodiesterase 4B (Homo sapiens), sequence (Q07343 whole entry, looked up): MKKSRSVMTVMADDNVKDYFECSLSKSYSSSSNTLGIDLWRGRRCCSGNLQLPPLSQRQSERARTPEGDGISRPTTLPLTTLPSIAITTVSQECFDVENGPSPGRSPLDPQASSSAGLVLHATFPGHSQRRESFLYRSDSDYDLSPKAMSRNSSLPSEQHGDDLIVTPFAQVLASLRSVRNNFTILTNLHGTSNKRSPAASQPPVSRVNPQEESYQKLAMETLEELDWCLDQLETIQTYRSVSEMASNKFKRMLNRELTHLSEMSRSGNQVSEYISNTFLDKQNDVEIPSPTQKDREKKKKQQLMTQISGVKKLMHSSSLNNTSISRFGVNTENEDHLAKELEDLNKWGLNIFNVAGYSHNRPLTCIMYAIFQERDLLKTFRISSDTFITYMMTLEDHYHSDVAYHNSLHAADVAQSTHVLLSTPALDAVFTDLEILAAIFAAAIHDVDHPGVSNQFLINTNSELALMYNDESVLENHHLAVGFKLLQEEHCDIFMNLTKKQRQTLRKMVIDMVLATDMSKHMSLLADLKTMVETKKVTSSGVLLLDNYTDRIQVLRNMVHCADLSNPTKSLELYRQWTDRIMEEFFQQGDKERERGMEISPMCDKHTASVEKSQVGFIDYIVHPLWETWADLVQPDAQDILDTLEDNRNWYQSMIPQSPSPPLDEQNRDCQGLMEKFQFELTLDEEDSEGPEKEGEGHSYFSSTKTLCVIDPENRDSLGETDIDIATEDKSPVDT
Glucocorticoid receptor (Homo sapiens), sequence (P04150 whole entry, looked up, the tested form may be a part): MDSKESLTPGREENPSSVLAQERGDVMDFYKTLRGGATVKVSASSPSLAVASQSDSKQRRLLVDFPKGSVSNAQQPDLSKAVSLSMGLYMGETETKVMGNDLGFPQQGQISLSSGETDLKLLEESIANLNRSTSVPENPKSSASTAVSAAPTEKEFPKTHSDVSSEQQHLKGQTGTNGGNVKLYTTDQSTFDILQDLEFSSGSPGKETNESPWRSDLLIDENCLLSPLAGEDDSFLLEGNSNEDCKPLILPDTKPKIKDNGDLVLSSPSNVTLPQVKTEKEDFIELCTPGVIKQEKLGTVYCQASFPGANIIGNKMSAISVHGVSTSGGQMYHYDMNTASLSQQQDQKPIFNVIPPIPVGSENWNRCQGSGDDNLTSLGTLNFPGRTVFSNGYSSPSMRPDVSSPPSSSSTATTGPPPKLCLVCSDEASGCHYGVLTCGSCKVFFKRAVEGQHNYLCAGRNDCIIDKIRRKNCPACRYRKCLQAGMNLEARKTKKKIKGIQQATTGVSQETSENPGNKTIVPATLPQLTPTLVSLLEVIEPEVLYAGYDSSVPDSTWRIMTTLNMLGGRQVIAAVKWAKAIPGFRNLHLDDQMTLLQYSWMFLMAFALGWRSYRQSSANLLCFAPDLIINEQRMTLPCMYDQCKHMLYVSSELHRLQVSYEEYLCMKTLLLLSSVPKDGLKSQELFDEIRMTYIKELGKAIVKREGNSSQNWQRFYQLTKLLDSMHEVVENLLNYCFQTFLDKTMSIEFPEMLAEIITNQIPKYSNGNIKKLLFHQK
Cytochrome P450 3A4 (Homo sapiens), sequence (P08684 whole entry, looked up): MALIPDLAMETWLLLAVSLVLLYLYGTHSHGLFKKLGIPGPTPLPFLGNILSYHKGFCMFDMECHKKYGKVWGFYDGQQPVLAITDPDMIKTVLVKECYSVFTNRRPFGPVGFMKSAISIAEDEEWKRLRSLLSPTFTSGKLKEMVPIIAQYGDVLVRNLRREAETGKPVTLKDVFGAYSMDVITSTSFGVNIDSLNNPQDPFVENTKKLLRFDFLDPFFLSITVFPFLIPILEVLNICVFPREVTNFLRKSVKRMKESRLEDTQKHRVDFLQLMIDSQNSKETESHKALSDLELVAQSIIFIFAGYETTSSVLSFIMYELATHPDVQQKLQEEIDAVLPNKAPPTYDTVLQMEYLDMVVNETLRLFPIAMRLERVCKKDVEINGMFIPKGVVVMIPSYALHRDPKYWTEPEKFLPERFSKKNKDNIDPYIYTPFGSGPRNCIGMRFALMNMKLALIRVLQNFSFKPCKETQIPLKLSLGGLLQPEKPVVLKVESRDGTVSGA
Dual specificity protein kinase CLK4 (Homo sapiens), sequence (Q9HAZ1 whole entry, looked up): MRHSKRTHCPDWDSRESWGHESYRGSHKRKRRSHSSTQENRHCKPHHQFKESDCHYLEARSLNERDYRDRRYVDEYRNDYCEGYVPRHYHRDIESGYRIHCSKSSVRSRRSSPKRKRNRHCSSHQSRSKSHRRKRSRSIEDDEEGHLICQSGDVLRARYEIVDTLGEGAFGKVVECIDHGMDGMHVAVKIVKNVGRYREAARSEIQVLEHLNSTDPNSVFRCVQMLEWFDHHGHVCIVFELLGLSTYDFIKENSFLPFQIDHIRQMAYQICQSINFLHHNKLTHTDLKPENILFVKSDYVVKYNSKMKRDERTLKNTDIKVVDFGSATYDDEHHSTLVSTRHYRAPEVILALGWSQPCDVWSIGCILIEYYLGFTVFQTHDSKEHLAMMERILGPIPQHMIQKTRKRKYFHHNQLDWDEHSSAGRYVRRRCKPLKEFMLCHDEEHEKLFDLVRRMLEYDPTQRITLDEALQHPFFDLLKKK
Ubiquitin carboxyl-terminal hydrolase 1 (Homo sapiens), sequence (O94782 whole entry, looked up): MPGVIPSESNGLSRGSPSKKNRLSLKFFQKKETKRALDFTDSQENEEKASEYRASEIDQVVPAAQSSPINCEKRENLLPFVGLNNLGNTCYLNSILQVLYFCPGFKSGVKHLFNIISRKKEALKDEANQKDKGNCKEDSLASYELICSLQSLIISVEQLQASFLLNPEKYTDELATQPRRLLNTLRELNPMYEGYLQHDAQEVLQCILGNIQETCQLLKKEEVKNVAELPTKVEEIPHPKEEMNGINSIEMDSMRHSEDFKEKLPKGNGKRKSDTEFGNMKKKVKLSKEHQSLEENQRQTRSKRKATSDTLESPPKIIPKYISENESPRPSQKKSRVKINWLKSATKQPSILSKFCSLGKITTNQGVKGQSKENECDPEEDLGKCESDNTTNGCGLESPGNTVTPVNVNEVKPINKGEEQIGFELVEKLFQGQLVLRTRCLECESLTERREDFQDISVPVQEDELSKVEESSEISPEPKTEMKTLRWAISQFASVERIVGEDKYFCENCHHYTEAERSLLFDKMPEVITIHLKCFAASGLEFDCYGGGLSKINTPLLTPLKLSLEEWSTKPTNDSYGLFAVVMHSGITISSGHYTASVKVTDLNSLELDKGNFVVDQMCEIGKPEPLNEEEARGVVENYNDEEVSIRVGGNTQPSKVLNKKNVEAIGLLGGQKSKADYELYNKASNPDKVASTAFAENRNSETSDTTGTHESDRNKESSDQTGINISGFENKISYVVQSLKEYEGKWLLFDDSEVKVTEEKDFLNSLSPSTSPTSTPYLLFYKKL
Cytochrome P450 1A2 (Homo sapiens), sequence (P05177 whole entry, looked up): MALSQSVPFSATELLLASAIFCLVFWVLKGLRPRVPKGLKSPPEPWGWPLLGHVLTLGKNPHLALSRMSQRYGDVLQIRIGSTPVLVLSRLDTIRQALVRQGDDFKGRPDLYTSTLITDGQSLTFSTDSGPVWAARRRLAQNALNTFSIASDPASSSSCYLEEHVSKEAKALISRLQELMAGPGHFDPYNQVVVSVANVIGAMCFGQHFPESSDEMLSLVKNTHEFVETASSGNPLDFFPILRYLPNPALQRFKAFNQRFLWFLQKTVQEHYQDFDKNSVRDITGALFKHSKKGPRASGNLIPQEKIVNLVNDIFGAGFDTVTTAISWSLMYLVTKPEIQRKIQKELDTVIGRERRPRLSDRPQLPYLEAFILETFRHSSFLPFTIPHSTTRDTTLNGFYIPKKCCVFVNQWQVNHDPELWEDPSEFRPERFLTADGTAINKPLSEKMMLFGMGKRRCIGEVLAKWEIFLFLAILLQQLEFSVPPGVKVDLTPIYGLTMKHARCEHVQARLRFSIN
Lysosomal acid glucosylceramidase (Homo sapiens), sequence (P04062 whole entry, looked up): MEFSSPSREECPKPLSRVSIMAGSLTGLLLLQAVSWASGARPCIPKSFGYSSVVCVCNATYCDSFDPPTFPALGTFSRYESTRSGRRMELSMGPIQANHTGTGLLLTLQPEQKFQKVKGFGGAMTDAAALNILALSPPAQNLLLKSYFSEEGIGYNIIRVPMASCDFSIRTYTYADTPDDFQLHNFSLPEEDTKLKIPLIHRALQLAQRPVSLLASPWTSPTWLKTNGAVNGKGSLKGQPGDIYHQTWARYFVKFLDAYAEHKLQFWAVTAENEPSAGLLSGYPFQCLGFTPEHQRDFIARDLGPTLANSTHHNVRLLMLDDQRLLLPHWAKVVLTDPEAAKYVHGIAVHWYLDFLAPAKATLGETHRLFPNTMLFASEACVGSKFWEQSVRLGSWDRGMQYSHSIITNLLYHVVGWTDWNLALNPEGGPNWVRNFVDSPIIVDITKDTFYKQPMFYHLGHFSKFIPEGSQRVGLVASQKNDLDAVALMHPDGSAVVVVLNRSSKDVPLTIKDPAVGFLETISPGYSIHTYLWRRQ
Cytochrome P450 2D6 (Homo sapiens), sequence (P10635 whole entry, looked up): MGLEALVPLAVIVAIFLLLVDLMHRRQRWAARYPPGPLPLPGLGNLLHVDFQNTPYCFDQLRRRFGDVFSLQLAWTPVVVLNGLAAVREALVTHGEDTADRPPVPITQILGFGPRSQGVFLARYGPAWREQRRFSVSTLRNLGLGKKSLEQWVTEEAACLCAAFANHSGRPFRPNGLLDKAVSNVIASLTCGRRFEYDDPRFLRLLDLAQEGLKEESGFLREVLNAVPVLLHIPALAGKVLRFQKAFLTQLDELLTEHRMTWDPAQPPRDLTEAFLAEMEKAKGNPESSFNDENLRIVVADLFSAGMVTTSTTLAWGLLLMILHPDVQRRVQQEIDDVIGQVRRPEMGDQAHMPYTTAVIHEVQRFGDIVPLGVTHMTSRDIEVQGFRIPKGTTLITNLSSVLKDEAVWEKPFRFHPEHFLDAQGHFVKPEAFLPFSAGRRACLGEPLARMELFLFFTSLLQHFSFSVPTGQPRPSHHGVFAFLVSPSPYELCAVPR

As for `CN(C)c1ncc2nc(-c3cccs3)c(=O)n(CCc3ccccc3)c2n1`, the Potency was over 11.4 µM in experiment [1], 5.01 µM (active) in [3], over 9.22 µM in [5] and over 46 µM in experiment [6]. For the same compound, the values for the activity change, negative = inhibition in experiment [2] and in experiment [4] were 14.4% and 9.39%, respectively. The Potency result in experiment [7], in [8], in experiment [9], in [10] and in [11] was “inactive” each time. In addition, in experiment [12], the outcome was inactive.

With `CCNc1ncc2nc(-c3ccccc3)c(=O)n(CCOC)c2n1`, the Potency was over 11.4 µM in [1]; 3.16 µM (active) in experiment [3]; over 9.22 µM in [5]; over 46 µM in experiment [6]; 3.16 µM (active) in experiment [14]. Further, the figures for the activity change, negative = inhibition in experiment [2] and in experiment [4] were 22.2% and 22.8%, respectively. In addition, the Potency result in experiment [13], in [7], in experiment [8], in [9], in experiment [10] and in [11] was “inactive” each time. In addition, the result in experiment [12] was inactive.

On to `CN(C)c1ncc2nc(-c3ccc(Cl)cc3)c(=O)n(C)c2n1`, for which the Potency in [1] is over 11.4 µM; in experiment [3] it was 1.58 µM (active); in experiment [5], over 9.22 µM; in experiment [6] it was over 46 µM. Moreover, the activity change, negative = inhibition in experiment [2] is 24.8%. Besides, the Potency entry in experiment [13], in experiment [7], in experiment [8], in experiment [9], in experiment [10] and in experiment [11] was “inactive” each time. Moreover, the outcome in experiment [12] was inactive.

Turning to `COc1ncc2nc(-c3cn(C)c4ccccc34)c(=O)n(C[C@H]3CCCO3)c2n1`, the Potency in experiment [1] was over 11.4 µM; in experiment [5], over 9.22 µM; in [6] it was over 46 µM. The results for the activity change, negative = inhibition in experiment [2] and in experiment [4] were -6.51% and 3.98%, respectively. Besides, the activity, negative = inhibition in [15] is -5.17%. In addition, the Potency entry in experiment [13], in experiment [8], in experiment [9], in experiment [10] and in [11] was “inactive” in each case. For the same compound, the outcome in experiment [12] was inactive.

`O=c1c(-c2ccc(Cl)cc2)nc2cnc(N3CCOCC3)nc2n1CCc1ccccc1`: the Potency in experiment [1] was over 11.4 µM; in experiment [3], 2 µM (active); in experiment [5] it was over 9.22 µM; in experiment [6], over 46 µM; in experiment [17] it was 15.8 µM (active). The activity change, negative = inhibition in experiment [2] was 87.9% [activator] (active); in experiment [4], 112% [activator] (active). The Potency result in experiment [13], in [7], in [16], in experiment [8], in experiment [9] and in [10] was “inactive” in each case. Further, the Potency result in experiment [11] was “inactive”. In experiment [12], the result was inactive.

As for `COc1ccc(-c2nc3cnc(N(C)C)nc3n(Cc3cccs3)c2=O)cc1`, the Potency in experiment [1] was over 11.4 µM; in experiment [3], 1.58 µM (active); in experiment [5], over 9.22 µM; in experiment [6], over 46 µM. Also, the activity change, negative = inhibition in experiment [2] was 17.1%. Besides, the Potency entry in [17], in [8], in experiment [9], in [10] and in [11] was “inactive” throughout. In experiment [12], the outcome was inactive.

These data come from PubChem BioAssay (NCATS).
